# Data from PubChem BioAssay (NCI).
# Compounds without any hit were thinned out: in the full panel of roughly 83,000, 20% have a hit.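 The endpoint reported here, percent growth, reads 100 for growth as untreated, 0 for no net growth and -100 for all cells dead.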 A number with no mark means an inactive call. Activity calls are given as the source filed them. The calls were made as follows: active = growth percent below 10; inactive = the rest.
# Tested on: NCI-H23 lung
# Test: NCI-60 one-dose screen, 48 h (100 = growth as untreated, 0 = no growth, -100 = all killed)
# Conditions: 10 µM unless noted
row,Compound,growth
1,CC1=C(C)C(=O)C(NCCN2CCOCC2)=C(Br)C1=O,-0.608% (active)
2,N#Cc1ccc(C(=O)NNC(=O)CSc2nc3sc4c(c3c(=O)n2-c2ccc(Cl)cc2)CCCC4)cc1,33.2%
3,CCCCCCCOc1ccc(S(=O)(=O)Nc2ccc(C)c(F)c2C(=O)O)cc1,93.2%

# Tested on: NCI-H226 lung
# Test: as above
# Conditions: 10 µM unless noted
row,Compound,growth
1,O=C(CSc1nc2ccccc2c(=O)[nH]1)Nc1ccccc1C(=O)O,102%
2,Cn1cc(-c2cc(N)n3nc(-c4c[nH]c5ccccc45)cc3n2)c2ccccc21,-38.6% (active)
3,Cc1cccc(/C=C/c2ccc(NC(=S)NCCCCN(C)C)cc2)c1,-72.1% (active)
4,Cc1ccc(N=Nc2c(N)nn3c(-c4cc5ccccc5oc4=O)ccnc23)cc1,33.4%
5,O=C(Nc1nc2ccccc2s1)Nc1ccccc1Cl,31.5%
6,COc1ccc(NC(=O)CSc2nnc(-c3ccc(-c4nc5ccc(Cl)cc5[nH]4)cc3)o2)cc1,-18.8% (active)
7,O=C1Nc2cc(-c3ccc(NS(=O)(=O)c4ccc(C(F)(F)F)cc4)cc3)ccc2/C1=C/c1ccc[nH]1,49.7%
8,COc1ccc(Nc2nnc(-c3c[nH]c4ccccc34)o2)cc1,74.9%
9,Cn1cc(-c2cc(N)n3nc(-c4c[nH]c5ccc(F)cc45)cc3n2)c2cccnc21,-67.5% (active)
10,O=C(NN1C(=O)/C(=C/C=C/c2ccc([N+](=O)[O-])o2)SC1=S)c1ccc([N+](=O)[O-])cc1,-83.3% (active)
11,CN1C(=O)/C(=C/c2ccco2)S/C1=N/c1nccs1,113%
